In the library only some 22% were active in any assay of this set; here they are far more common.
CYP2C9 inh – blocks human cytochrome P450 2C9. AID 777. inhibition, % at 5 µM. CYP2C9 Supersomes, luciferin-H conversion, luminescence. P11712. 96,000 compounds, 20% hits;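 active means blocking of liver enzyme CYP2C9 beyond about 50% at 5 µM, limit read from the data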
CYP2C9 activ – CYP2C9 (human) activation; recombinant CYP2C9, luciferin-H conversion, luminescence; hits give high values; factor 1 = untreated enzyme, 0 = blocked; activation factor at 5 µM; 96,000 compounds, 1.4% hits; AID 1024;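 active means activation factor of 2 or more for CYP2C9 at a 5 µM dose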;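 further: 0 = sulfaphenazole-blocked wells and 1 = vehicle-only wells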
E-sel TNF inh – blocks E-selectin expression induced by TNF alpha | HUVEC TNFa-induced E-selectin immunofluorescence, high content | inhibition, % at 2 µM | 120,000 compounds, 0.71% hits | AID 1246;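 active means inhibition above the batch mean plus 3 SD, and confirmed as a hit on visual image review, cut at about 43% in these data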;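 further: 0% = TNF-stimulated DMSO wells and 100% = unstimulated control wells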
CYP2C19 act – activators of human cytochrome P450 2C19; recombinant CYP2C19, luciferin-H EGE luminescence; hits give high values; 0 = fully inhibited enzyme, 1 = untreated enzyme; activation factor at 5 µM; 96,000 tested, under 10 active; AID 1025;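 active means activation factor of at least 2 at 5 µM in the primary screen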;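 further: 0 = wells with 2.5 mM tranylcypromine and 1 = vehicle-only wells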
Target sequence (P33261 whole entry, looked up): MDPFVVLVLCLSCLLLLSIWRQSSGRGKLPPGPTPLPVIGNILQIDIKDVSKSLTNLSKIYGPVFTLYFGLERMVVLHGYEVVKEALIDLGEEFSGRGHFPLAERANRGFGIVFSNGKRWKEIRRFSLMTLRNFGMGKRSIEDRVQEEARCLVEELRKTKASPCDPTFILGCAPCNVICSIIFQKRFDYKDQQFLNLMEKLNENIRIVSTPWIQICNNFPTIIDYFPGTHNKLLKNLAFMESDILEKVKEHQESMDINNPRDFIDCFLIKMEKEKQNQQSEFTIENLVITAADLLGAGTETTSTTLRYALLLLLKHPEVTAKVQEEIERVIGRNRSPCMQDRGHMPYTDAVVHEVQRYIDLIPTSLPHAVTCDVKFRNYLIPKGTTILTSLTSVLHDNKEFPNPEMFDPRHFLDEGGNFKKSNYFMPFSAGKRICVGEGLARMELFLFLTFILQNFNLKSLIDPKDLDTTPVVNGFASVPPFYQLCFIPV
CYP2C19 inhib – inhibitors of human CYP2C19; P33261; 96,000 compounds, 21% hits; CYP2C19 Supersomes, luciferin-H EGE luminescence, 30 min; AID 778; inhibition, % at 5 µM;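 active means CYP2C19 inhibition above a set limit at 5 µM in the primary screen, cut at about 50% in these data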;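 further: plate controls were negative control wells for no effect and 2.5 mM tranylcypromine positive control for full effect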
cytoskel mod – alters cytoskeleton assembly in HUVEC cells | inhibition, % at 2 µM | HUVEC TNFa F-actin phalloidin imaging, high content | 91,000 compounds, 0.18% hits;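 active means inhibition above the batch mean plus 3 SD and confirmed as a hit by visual image inspection, cut at about 30% in these data, passing the limit was not always enough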
* = called active by the depositor; x = no result given.

SMILES | CYP2C9 inh | CYP2C9 activ | E-sel TNF inh | CYP2C19 act | CYP2C19 inhib | cytoskel mod
Cc1ccc(NCc2nnc(SCC(=O)NCc3ccco3)n2CC2CCCO2)c(C)c1 (stereo not drawn) | -8 | 1.1 | 0 | 0.9 | 5 | -11
Cc1ccc(CS(=O)(=O)CCC(=O)NCC2CCCO2)cc1 (stereo not drawn) | -1 | 1 | -3 | 0.9 | 11 | 8
O=C(C1CCCCC1)N1CCN(c2ccccc2F)CC1 | 37 | 0.6 | -16 | 0.8 | 20 | 2
COc1cc(NC(=O)CCc2ccccc2)c(C(=O)O)cc1OC | 18 | 0.8 | -5 | 1 | 1 | x
CSc1ccc(Cl)c(C(=O)OCC(=O)NCc2ccco2)c1 | 43 | 0.6 | x | 0.1 | 93* | 10
CC(C)(C)n1nnnc1C(c1ccc(Cl)cc1)N1CCCc2ccccc21 (stereo not drawn) | 76* | 0.2 | -31 | 0.2 | 84* | 25
Cc1cccc(CCNC(=O)CCc2c(C)nc3ncnn3c2C)c1 | 6 | 0.9 | 5 | 0.9 | 7 | -36
Cc1ccc(S(=O)(=O)N(C)c2ccc(OCC(=O)NCc3ccco3)cc2)cc1 | 93* | 0.1 | -7 | 0.8 | 16 | -16
CCCCC(=O)NC(Nc1nc(C2CC2)cs1)(C(=O)OCC)C(F)(F)F (stereo not drawn) | 27 | 0.7 | -15 | 0.4 | 63* | 4
O=C(NCSC1=NCCS1)c1ccccc1 | -13 | 1.1 | -1 | 0.9 | 10 | -2
O=C1Nc2ccc(S(=O)(=O)N3CCCC3C(=O)O)c3cccc1c23 (stereo not drawn) | -3 | 1 | x | 1 | -1 | 1
O=C1CCc2cc(S(=O)(=O)N3CCCC3C(=O)NC3CCCCCCC3)ccc2N1 (stereo not drawn) | 81* | 0.2 | x | 0.8 | 20 | -3
COc1cc(C(=O)NCCSc2ccc(Br)cc2)cc(OC)c1OC | x | x | 4 | x | x | x
COCCN1C(=O)C(O)=C(C(=O)c2ccco2)C1c1cccc(Oc2ccccc2)c1 (stereo not drawn) | 32 | 0.7 | 11 | 1.1 | -15 | 2
O=C(COC(=O)CCc1nc2ccccc2s1)Nc1cccc(S(=O)(=O)N2CCOCC2)c1 | -111 | 2.1* | 26 | 0.8 | 16 | -10
CC(C)(C)OC(=O)NCCc1nnc(SCC(=O)Nc2cccc(Cl)c2)o1 | 28 | 0.7 | -15 | 0.7 | 35 | -3
Cc1nnc(NC(=O)CSc2nc(C(C)C)nc3ccccc23)s1 | 66* | 0.3 | -54 | 0.9 | 8 | 23
Clc1ccccc1-c1nn2c(Cn3cnc4ccccc43)nnc2s1 | 25 | 0.7 | -13 | 0.4 | 58* | 1
CCOCC(=O)Nc1nc2ccc(C)cc2s1 | x | x | 8 | x | x | -14
COc1ccccc1NC(=O)c1c(C)oc2c1CCCC2 | x | x | -19 | x | x | 4
CCCNC(=O)Cn1cccc1C(=O)c1ccccc1 | 8 | 0.9 | x | 0.8 | 17 | 14
O=C(NCc1ccncc1)Nc1cccc(Cl)c1 | 81* | 0.2 | -12 | 0.1 | 90* | -13
COc1ccc(CCNC(=S)NC(=O)c2ccc(Br)cc2)cc1OC | x | x | -4 | x | x | x
CC(=O)Oc1ccc(C(=O)Nc2cccc(C(=O)NC(C)(C)C)c2)cc1 | x | x | -27 | x | x | x
CCOC(=O)N1CCC(NC(=O)CN2C(=O)C(CC)Oc3ccc(C)cc32)CC1 (stereo not drawn) | 11 | 0.9 | -8 | 0.7 | 27 | x
SMILES | CYP2C9 inh | CYP2C9 activ | E-sel TNF inh | CYP2C19 act | CYP2C19 inhib | cytoskel mod
CCCC(=O)Nc1nc2ccc(OC)cc2s1 | -6 | 1.1 | -28 | 1 | 0 | x
Cc1[nH]c2ccccc2c1C(=O)COC(=O)C1CC(=O)N(Cc2ccccc2)C1 (stereo not drawn) | 67* | 0.3 | 18 | 0.2 | 78* | 5
CCOC(=O)c1cnc(-n2nc(C)cc2C)nc1N(CC)CC | 79* | 0.2 | -35 | 0.5 | 46 | x
CN1CCN(CCCNC(=O)CCCOc2cc(=O)n(C)c3ccccc23)CC1 | 7 | 0.9 | -44 | 1 | 3 | -3
Cc1ccc(Sc2nc(C)cc(C)c2S(C)(=O)=O)cc1 | 64* | 0.4 | 28 | 0.5 | 47 | 18
CNC(=O)N(C1=NCC(C)S1)c1ccc(F)cc1F (stereo not drawn) | 26 | 0.7 | 0 | 0.4 | 62* | 10
Cc1cccn2cc(CCNS(=O)(=O)c3ccc([N+](=O)[O-])cc3)nc12 | x | x | -9 | x | x | x
O=C(CSc1n[nH]c(-c2cccs2)n1)NCc1ccc2c(c1)OCO2 | 97* | 0 | 7 | 0.1 | 85* | 4
c1ccc(Nc2cccc(Nc3ccccc3)n2)cc1 | 20 | 0.8 | -8 | 0.7 | 35 | 14

Compound activity (PubChem)
